According to PubChem BioAssay (Tox21):
Results filed as inconclusive are left out. Calls of active or inactive are those of the source. Unless noted, calls follow the shape of the dose curve; as a rule, active = well fitted curve in the direction sought with a large enough effect in the repeat runs; inconclusive = weak or mixed curves; inactive = no such curve, though single readings can be large; an effect the other way counts as inactive or inconclusive.

Tests used:
[1] = qHTS assay to identify small molecule antagonists of the estrogen receptor alpha (ER-alpha) signaling pathway using the BG1 cell line in the presence of 0.1 nM 17-beta-estradiol - cell viability counter screen (AID 1259241); also: nearly all actives have a fitted effect of over 40% in size
Outline: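 The cell line endogenously expresses full-length ER-alpha and carries four EREs driving luciferase. Cells are cultured 5 days hormone-free, treated 22 hr with compounds and 0.1 nM estradiol, then viability is read by fluorescence.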

[2] = qHTS assay to identify small molecule antagonists of the androgen receptor (AR) signaling pathway using the MDA cell line in the presence of 0.5 nM R1881 - cell viability counter screen (AID 1259242); also: nearly all actives have a fitted effect of over 45% in size
Outline: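 Human breast carcinoma MDA-kb2 cells, cultured without CO2, receive compounds alongside 0.5 nM (final) R1881 agonist. After 16 hr at 37C, viability is taken as live-cell protease signal.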

[3] = qHTS assay to identify small molecule phospholipidosis (PLD) inducers (AID 1259344; active = well fitted curve in the direction sought with a large enough effect; an effect the other way counts as inactive or inconclusive)
Outline: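 Accumulated phospholipid, stained red by LipidTOX during 24 h compound treatment of HepG2 cells at 37 C, is quantified from images as pit number and intensity, normalised per cell using Hoechst-stained nuclei.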

[4] = qHTS assay to identify small molecule HDAC inhibitors (AID 1259364);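 also: wild-type HCT-116 cells with endogenous class I/II HDAC activity; top concentration of the series differs between compounds; nearly all actives have a fitted effect of over 45% in size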
Outline: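 After a 2 hr compound incubation (37C, 5% CO2), HCT-116 cells seeded at 1,500/well the day before received HDAC-Glo reagent; signal read as luminescence after 30 min at room temperature.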

[5] = qHTS assay to identify small molecule HDAC inhibitors - cell viability counter screen (AID 1259365); also: series mostly up to about 92 µM; nearly all actives have a fitted effect of over 50% in size
Outline: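 Viability readout: CellTiter-Glo luminescence. Wild-type HCT-116 cells, 2hr compound treatment following overnight attachment at 37 C.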

[6] = qHTS assay to identify small molecule agonists of the sonic hedgehog signaling (Shh) pathway - cell viability counter screen (AID 1259366); also: nearly all actives have a fitted effect of over 50% in size
Outline: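 Viability measured fluorometrically (CellTiter-Fluor, 1hr, 37C) in 3T3 Gli1-Luc reporter cells after 23hr compound exposure within a 24hr incubation at 37C/5% CO2.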

[7] = qHTS assay to identify small molecule antagonists of the sonic hedgehog signaling (Shh) pathway - cell viability counter screen (AID 1259367); also: nearly all actives have a fitted effect of over 55% in size
Outline: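 CellTiter-Fluor signal in conditioned medium-stimulated 3T3 Gli1-Luc cells, 23 hr compound exposure, 37C.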

[8] = qHTS assay to identify small molecule agonists of the sonic hedgehog signaling (Shh) pathway (AID 1259368; calls by dose curve;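 also: NIH/3T3-derived 3T3Gli1-Luc cells carrying a stable Gli1-driven firefly luciferase reporter; series mostly up to about 92 µM; nearly all actives have a fitted effect of over 15% in size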)
Outline: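 Stable NIH/3T3 Gli1-Luc reporter clone; 24 hr cpd exposure after a 4 hr settling period; luminescence endpoint.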

[9] = target: Estrogen receptor (Homo sapiens) (UniProt P03372); test: qHTS assay to identify small molecule antagonists of the estrogen receptor alpha (ER-alpha) signaling pathway using the BG1 cell line in the presence of 0.1 nM 17-beta-estradiol (AID 1259244); also: nearly all actives have a fitted effect of over 50% in size
Chain of Estrogen receptor (Homo sapiens) (P03372 whole entry, looked up): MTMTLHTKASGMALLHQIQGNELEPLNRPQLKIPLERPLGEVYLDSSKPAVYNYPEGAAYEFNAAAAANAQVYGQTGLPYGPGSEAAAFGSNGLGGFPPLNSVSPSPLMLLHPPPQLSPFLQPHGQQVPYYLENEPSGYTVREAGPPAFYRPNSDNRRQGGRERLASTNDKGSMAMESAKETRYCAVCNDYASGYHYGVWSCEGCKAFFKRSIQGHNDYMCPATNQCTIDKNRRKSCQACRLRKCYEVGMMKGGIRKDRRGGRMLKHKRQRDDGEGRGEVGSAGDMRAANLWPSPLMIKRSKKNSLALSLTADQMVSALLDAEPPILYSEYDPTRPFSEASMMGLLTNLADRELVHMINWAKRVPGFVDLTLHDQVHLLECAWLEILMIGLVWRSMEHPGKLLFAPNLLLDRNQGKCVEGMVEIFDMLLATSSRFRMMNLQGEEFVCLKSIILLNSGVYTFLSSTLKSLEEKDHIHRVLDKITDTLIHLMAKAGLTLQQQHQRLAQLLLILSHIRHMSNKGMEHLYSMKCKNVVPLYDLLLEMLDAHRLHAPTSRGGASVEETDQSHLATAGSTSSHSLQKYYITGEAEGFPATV
Outline: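 Seeding of stripped-serum-adapted VM7Luc4E2 cells, 24 h attachment, compound transfer, then 0.1 nM final 17beta-estradiol; after 22 h incubation, ONE-Glo reagent and luminescence reading.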

[10] = target: Androgen receptor (Homo sapiens) (UniProt P10275); test: qHTS assay to identify small molecule antagonists of the androgen receptor (AR) signaling pathway using the MDA cell line in the presence of 0.5 nM R1881 (AID 1259243); also: nearly all actives have a fitted effect of over 50% in size
Chain of Androgen receptor (Homo sapiens) (P10275 whole entry, looked up): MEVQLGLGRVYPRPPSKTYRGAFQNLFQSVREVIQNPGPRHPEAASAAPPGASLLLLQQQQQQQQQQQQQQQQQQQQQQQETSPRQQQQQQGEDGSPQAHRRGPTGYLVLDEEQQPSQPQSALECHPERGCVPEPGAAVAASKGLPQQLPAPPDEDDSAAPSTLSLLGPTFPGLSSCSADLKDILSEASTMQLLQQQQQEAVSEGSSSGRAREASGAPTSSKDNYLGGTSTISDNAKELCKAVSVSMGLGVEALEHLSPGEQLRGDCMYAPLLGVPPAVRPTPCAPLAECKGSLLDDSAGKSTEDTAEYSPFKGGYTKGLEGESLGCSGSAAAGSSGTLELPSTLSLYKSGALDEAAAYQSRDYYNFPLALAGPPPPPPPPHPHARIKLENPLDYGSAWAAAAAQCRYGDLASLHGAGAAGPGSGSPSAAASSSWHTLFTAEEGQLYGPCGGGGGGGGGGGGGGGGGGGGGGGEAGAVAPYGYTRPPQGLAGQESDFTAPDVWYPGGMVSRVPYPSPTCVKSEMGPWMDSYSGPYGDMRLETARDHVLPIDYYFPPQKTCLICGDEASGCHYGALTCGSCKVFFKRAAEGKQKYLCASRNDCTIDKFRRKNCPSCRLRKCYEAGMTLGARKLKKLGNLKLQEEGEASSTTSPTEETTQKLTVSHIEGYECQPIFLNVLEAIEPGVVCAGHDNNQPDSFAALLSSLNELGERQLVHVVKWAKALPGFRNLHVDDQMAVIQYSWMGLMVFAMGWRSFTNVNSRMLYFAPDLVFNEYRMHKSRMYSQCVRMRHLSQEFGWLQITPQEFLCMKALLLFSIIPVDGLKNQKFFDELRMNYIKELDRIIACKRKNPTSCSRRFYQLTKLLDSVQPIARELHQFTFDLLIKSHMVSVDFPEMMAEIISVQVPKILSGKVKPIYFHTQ
Outline: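 Cells: MDA-kb2 (MMTV-luc). Stimulus: 0.5 nM R1881. Time: 16 hr, 37C, no CO2. Detection: ONE-Glo luminescence after 30 min at RT.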
% is scaled to controls: 0 for no effect and ±100 for the full control effect.

O=C(O)CN(CCOCCOCCN(CC(=O)O)CC(=O)O)CC(=O)O
inactive: activity change, negative = cytotoxicity [1] -0.0206% [at 0.349 µM] | viability change, negative = cytotoxic [2] 4.56% [at 0.349 µM] | Potency [3] | activity change, negative = inhibition [4] -0.631% [at 0.349 µM] | activity change, negative = cytotoxicity [5] 5.24% [at 0.349 µM] | viability change, negative = cytotoxic [6] -0.116% [at 0.349 µM] | viability change, negative = cytotoxic [7] 0.536% [at 0.349 µM] | activity change [8] -0.0947% [at 0.349 µM]

CC(C)NCC(O)c1ccc(NS(C)(=O)=O)cc1 (stereo unspecified)
inactive: outcome [1] | Potency [2] | Potency [3] | outcome [5] | Potency [7] | outcome [8]

CC(=O)OC/C=C(\C)CC/C=C(\C)CCC=C(C)C
inactive: outcome [1] | Potency [2] | outcome [9] | outcome [5] | Potency [6] | Potency [7] | outcome [8]

O=C(O)CCCl
inactive: outcome [1] | Potency [2] | outcome [9] | outcome [5] | Potency [7] | outcome [8]

CC(=O)CC(C)(C)C1CCCCC1
inactive: outcome [1] | Potency [2] | outcome [9] | outcome [5] | Potency [7] | outcome [8]

C=C[Si](OC(=C)C)(OC(=C)C)OC(=C)C
inactive: outcome [1] | Potency [2] | outcome [9] | outcome [5] | Potency [6] | Potency [7] | outcome [8]

O=C1CCCCCCCCCCCN1
inactive: outcome [1] | Potency [2] | outcome [9] | outcome [5] | Potency [6] | Potency [7] | outcome [8]

FC(F)OC(Cl)C(F)(F)F (stereo unspecified)
inactive: outcome [1] | Potency [2] | Potency [3] | Potency [4] | outcome [5] | Potency [6] | Potency [7] | outcome [8]

C=COCC1CCC(CO)CC1 (stereo unspecified)
inactive: outcome [1] | Potency [2] | outcome [9] | outcome [5] | Potency [7] | outcome [8]

NCCc1cnc[nH]1
inactive: outcome [1] | Potency [2] | Potency [3] | Potency [4] | outcome [5] | Potency [6] | Potency [7] | outcome [8]

CCc1nccnc1CC
inactive: activity change, negative = cytotoxicity [1] -0.0848% [at 19 µM] | viability change, negative = cytotoxic [2] 6.4% [at 19 µM] | activity change, negative = inhibition [9] 2.66% [at 19 µM] | activity change, negative = inhibition [4] 0.718% [at 19 µM] | activity change, negative = cytotoxicity [5] 0.191% [at 19 µM] | Potency [7] | activity change [8] 0.457% [at 18.9 µM]

CC(=O)N(CC(O)CO)c1c(I)c(C(=O)NCCO)c(I)c(C(=O)NCC(O)CO)c1I (stereo unspecified)
inactive: outcome [1] | Potency [2] | Potency [3] | Potency [4] | outcome [5] | Potency [6] | Potency [7] | outcome [8]

CO/N=C(/C(=O)N[C@@H]1C(=O)N2C(C(=O)OCOC(=O)C(C)(C)C)=C(C)CS[C@H]12)c1csc(N)n1
inactive: outcome [1] | Potency [2] | Potency [3] | Potency [4] | outcome [5] | Potency [7] | outcome [8]

CN(C)CCCNCCCN(C)C
inactive: outcome [1] | Potency [2] | outcome [9] | Potency [4] | outcome [5] | Potency [7] | outcome [8]

O=c1[nH]c(=O)n([C@H]2C[C@H](O)[C@@H](CO)O2)cc1I
inactive: outcome [1] | Potency [2] | Potency [3] | Potency [4] | outcome [5] | Potency [6] | Potency [7] | outcome [8]

Brc1c(NC2=NCCN2)ccc2nccnc12
inactive: outcome [1] | Potency [2] | Potency [3] | Potency [4] | outcome [5] | Potency [6] | Potency [7] | outcome [8]

OC(CCN1CCCCC1)(c1ccccc1)C1CC2C=CC1C2 (stereo unspecified)
inactive: outcome [1] | Potency [2] | outcome [9] | Potency [4] | outcome [5] | Potency [7] | outcome [8]

NC(=O)c1cn(Cc2c(F)cccc2F)nn1
inactive: outcome [1] | Potency [2] | Potency [3] | outcome [5] | Potency [6] | Potency [7] | outcome [8]

COC(=O)c1cc(C(=O)OC)cc(S(=O)(=O)O)c1
inactive: outcome [1] | Potency [2] | Potency [4] | outcome [5] | Potency [6] | Potency [7] | outcome [8]

NC(=O)c1ccc([N+](=O)[O-])cc1
inactive: outcome [1] | Potency [2] | Potency [4] | outcome [5] | Potency [6] | Potency [7] | outcome [8]

COC(C)(C)CCCC(C)CC=O (stereo unspecified)
inactive: outcome [1] | Potency [2] | outcome [5] | Potency [6] | Potency [7] | outcome [8]

COC(=O)CCSCCC(=O)OC
inactive: outcome [1] | Potency [2] | Potency [4] | outcome [5] | Potency [6] | Potency [7] | outcome [8]

CCCCOCCOCCOCCCC
inactive: outcome [1] | Potency [2] | Potency [4] | outcome [5] | Potency [6] | Potency [7] | outcome [8]

COC(=O)[C@@H](N)Cc1ccc(O)c(O)c1
inactive: Potency [2] | Potency [10] | Potency [3] | Potency [4] | outcome [5] | Potency [6] | Potency [7] | outcome [8]

O=C(c1ccccc1)C1CCCCC1
inactive: Potency [2] | Potency [10] | outcome [9] | Potency [4] | outcome [5] | Potency [6] | Potency [7] | outcome [8]

CCSC(=O)N(CC(C)C)CC(C)C
inactive: Potency [2] | Potency [10] | outcome [9] | Potency [4] | outcome [5] | Potency [7] | outcome [8]

N=C(N)c1ccccc1
inactive: outcome [1] | Potency [2] | Potency [4] | outcome [5] | Potency [7] | outcome [8]
